Assay outcomes deposited in PubChem by several laboratories.
Only some compounds are listed: those with a hit (about 22% of all), similar ones and a draw of the others.
CYP2C19 inh – blocks human cytochrome P450 2C19 | CYP2C19 Supersomes, luciferin-H EGE luminescence, 30 min | inhibition, % at 5 µM | 21% of 96,000 active | AID 778;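 active = CYP2C19 inhibition above a set limit at 5 µM in the primary screen, cut at about 50% in these data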;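 note: plate controls were negative control wells for no effect and 2.5 mM tranylcypromine positive control for full effect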
Measles CPE – protection of cells from measles virus. Measles virus-infected cells, CPE protection, absorbance. protection (pct of control), % at 4 µM. 1.5% of 140,000 active; in the data active = protection mostly above about 24%, no sharp cut-off; inactive = mostly below about 26%
CYP2C9 inhib – human CYP2C9 inhibition | P11712 | CYP2C9 Supersomes, luciferin-H conversion, luminescence | inhibition, % at 5 µM | 20% of 96,000 active | AID 777;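 active = blocking of liver enzyme CYP2C9 beyond about 50% at 5 µM, limit read from the data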
Target sequence (P11712 whole entry, looked up): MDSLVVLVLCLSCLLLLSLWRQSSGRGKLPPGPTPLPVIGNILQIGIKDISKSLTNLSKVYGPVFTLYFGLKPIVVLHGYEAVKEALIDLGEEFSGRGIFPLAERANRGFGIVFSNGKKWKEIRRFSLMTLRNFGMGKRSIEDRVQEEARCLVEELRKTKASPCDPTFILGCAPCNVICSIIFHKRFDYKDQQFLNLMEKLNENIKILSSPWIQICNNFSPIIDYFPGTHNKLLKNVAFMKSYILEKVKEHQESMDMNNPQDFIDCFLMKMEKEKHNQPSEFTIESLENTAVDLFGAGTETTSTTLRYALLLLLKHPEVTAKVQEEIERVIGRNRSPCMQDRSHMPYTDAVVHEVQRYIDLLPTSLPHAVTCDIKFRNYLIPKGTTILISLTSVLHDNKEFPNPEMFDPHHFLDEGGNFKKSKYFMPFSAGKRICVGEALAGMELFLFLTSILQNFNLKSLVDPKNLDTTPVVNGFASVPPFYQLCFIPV
CYP2C9 activ – increases human cytochrome P450 2C9 activity | recombinant CYP2C9, luciferin-H conversion, luminescence; hits give high values; factor 1 = untreated enzyme, 0 = blocked | activation factor at 5 µM | 1.4% of 96,000 active;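 active = activation factor of 2 or more for CYP2C9 at a 5 µM dose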;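 note: 0 = sulfaphenazole-blocked wells and 1 = vehicle-only wells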
CYP2C19 activ – cytochrome P450 2C19 (human) activation; P33261; recombinant CYP2C19, luciferin-H EGE luminescence; hits give high values; 0 = fully inhibited enzyme, 1 = untreated enzyme; activation factor at 5 µM; 96,000 tested, under 10 active;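 active = activation factor of at least 2 at 5 µM in the primary screen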;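 note: 0 = wells with 2.5 mM tranylcypromine and 1 = vehicle-only wells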
Numbers without * were called inactive; · = not tested or not shown.

SMILES | CYP2C19 inh | Measles CPE | CYP2C9 inhib | CYP2C9 activ | CYP2C19 activ
COc1ccccc1Nc1nnc(SCC(=O)N2CCCC2=O)s1 | 57* | 16 | -167 | 2.7* | 0.4
CCOC(=O)c1cc(-c2ccccc2)n(CC(=O)Nc2ccc(OC)c(OC)c2)c1C | · | 6 | · | · | ·
CCC(=O)NC(NC(=S)Nc1ccccc1Br)C(Cl)(Cl)Cl (stereo not drawn) | · | 2 | · | · | ·
Cc1ccc(C(C(=O)NC2CCCC2)N(Cc2ccco2)C(=O)CCC(=O)Nc2cc(C)on2)cc1 (stereo not drawn) | · | 3 | · | · | ·
COc1ccc(S(=O)(=O)N2CCN(CC(=O)Nc3ccc(F)c(F)c3)CC2)cc1 | 70* | 22 | -123 | 2.2* | 0.3
O=C(CC1(O)C(=O)N(C/C=C/c2ccccc2)c2ccccc21)c1ccccn1 (stereo not drawn) | 92* | 13 | 82* | 0.2 | 0.1
CC(C)CC(C(=O)Nc1oc(-c2ccco2)c(-c2ccco2)c1C#N)N1C(=O)c2ccccc2C1=O (stereo not drawn) | 69* | 12 | 98* | 0 | 0.3
COc1ccc(C2N(c3cc(Cl)ccc3OC)C(=O)C3CCCN32)c(OC)c1 (stereo not drawn) | 12 | 6 | -63 | 1.6 | 0.9
Cc1cc(NC(=O)C2CCCN(S(=O)(=O)c3cnc[nH]3)C2)ccc1Br (stereo not drawn) | 97* | 22 | 94* | 0.1 | 0
CCCn1c2ccccc2c2nc3ccccc3nc21 | 54* | 14 | 69* | 0.3 | 0.5
Cc1ccc(S(=O)(=O)N2CCCCC2)cc1C(=O)Nc1ccc2cn[nH]c2c1 | 31 | -1 | 64* | 0.4 | 0.7
O=C(CCc1nc2ccccc2[nH]c1=O)OCC(=O)c1ccc(Cl)cc1 | · | 36* | · | · | ·
CN1CCN(C(=O)c2ccccc2NC(=O)c2cccs2)CC1 | -4 | 45* | 2 | 1 | 1
CC(C(=O)NCCN1CCOCC1)c1ccc([N+](=O)[O-])cc1 (stereo not drawn) | · | 12 | · | · | ·
CCC1Oc2ccc(C)cc2N(CC(=O)N2CCN(c3ccc(F)cc3)CC2)C1=O (stereo not drawn) | 45 | 28* | 14 | 0.9 | 0.5
CCCn1c(=O)c2ccccc2n2c(SCN3C(=O)c4ccccc4C3=O)nnc12 | 18 | · | 0 | 1 | 0.8
CCS(=O)(=O)NCc1ccc2c(c1)cc(C)n2C | 54* | 2 | 60* | 0.4 | 0.5
Cc1ccc(NC(=O)c2c(C(F)(F)F)nn(C)c2SCc2cccc(C(F)(F)F)c2)cc1C | 46 | 7 | 92* | 0.1 | 0.5
COc1cc(OC)cc(C(=O)Nn2cc(C(=O)N3CCN(C)CC3)c3ccccc3c2=O)c1 | 11 | 4 | 58* | 0.4 | 0.9
CSc1nc2ccc3nc(NC(=O)C4COc5ccccc5O4)sc3c2s1 (stereo not drawn) | 7 | 7 | 33 | 0.7 | 0.9
Cc1cccc(OCc2nc(C#N)c(NCc3ccc4c(c3)OCO4)o2)c1 | 99* | 5 | 97* | 0 | 0
CO/N=C(\c1nonc1N)N1CCN(c2ccc(Cl)cc2[N+](=O)[O-])CC1 | 77* | 10 | 76* | 0.2 | 0.2
CN(CCNC(=O)c1cccc(N2CCCC2=O)c1)Cc1ccccc1 | 18 | 8 | 20 | 0.8 | 0.8
Cc1onc(-c2ccccc2)c1C(=O)N1CCN(C(=O)c2ccco2)CC1 | -4 | 6 | -7 | 1.1 | 1
CC1=C(C(=O)OCC2CCCO2)C(c2ccc(C)o2)C2=C(CC(c3ccc(F)cc3)CC2=O)N1 (stereo not drawn) | 16 | 9 | 19 | 0.8 | 0.8
SMILES | CYP2C19 inh | Measles CPE | CYP2C9 inhib | CYP2C9 activ | CYP2C19 activ
Cc1occc1C(=O)NCc1ccccn1 | -9 | 9 | -10 | 1.1 | 1.1
Cc1cc(C)cc(NC(=O)N2CCCC2C(=O)Nc2ccc(-n3cnnn3)cc2)c1 (stereo not drawn) | 83* | 9 | 4 | 1 | 0.2
Cc1ccc(C(=O)Nc2ccc(C(=O)/C=C/c3cccs3)cc2)cc1 | 32 | 8 | 35 | 0.7 | 0.7
Cc1ccc(S(=O)(=O)N(C)CC(=O)N2CCN(c3ccccn3)CC2)cc1 | 11 | 28 | -48 | 1.5 | 0.9
CN1CCN(C(=O)CCCOc2ccc(Cl)cc2Cl)CC1 | 67* | 5 | -25 | 1.3 | 0.3
Cc1c(O)c(CN2CCCCC2)cc2c3c(c(=O)oc12)CCC3 | 42 | 7 | 70* | 0.3 | 0.6
COc1ccc(-c2noc(C3CCCN(S(=O)(=O)c4ccc(C)c(Cl)c4)C3)n2)cc1OC (stereo not drawn) | 68* | 9 | 57* | 0.4 | 0.3
CC1Cc2ccccc2N1Cc1nc2scc(-c3cccs3)c2c(=O)[nH]1 (stereo not drawn) | 75* | 20 | 95* | 0 | 0.3
O=C(COc1cccc2ccccc12)Nc1nc2ccccc2[nH]1 | 12 | 7 | -59 | 1.6 | 0.9
